The supplement of paper PMC7411054
Counter-ions that a name gives are not always drawn.

How the values were obtained:
Experiment in all cases: lowest phenotypically active concentration; higher = less potent
Conditions in all cases: treatment time: 24 h
A549-CANX-COX4 = system: A549-CANX-COX4
Procedure, shortened: (§1)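 Cells from fifteen gene-edited reporter lines (A549, HepG2 and WPMY1) were treated for 24 h at 0.3, 1, 3 or 9 µM and imaged live, four wells per condition. Features were normalised per well to solvent control wells. A condition deviated if ≥3 of 4 wells passed the 95th percentile of control Euclidean distances and was reproducible if its median replicate Pearson correlation beat the 95th percentile of non-replicates; phenotypic activity needed both.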

A549-GM130-SQSTM1 = system: A549-GM130-SQSTM1
Procedure, shortened: as §1

A549-TUBA1B-RELA = system: A549-TUBA1B-RELA
Procedure, shortened: as §1

HepG2-ACTB-RAB5A = system: HepG2-ACTB-RAB5A
Procedure, shortened: as §1

HepG2-CANX-COX4 = system: HepG2-CANX-COX4
Procedure, shortened: as §1

HepG2-GM130-SQSTM1 = system: HepG2-GM130-SQSTM1
Procedure, shortened: as §1

HepG2-TUBA1B-RELA = system: HepG2-TUBA1B-RELA
Procedure, shortened: as §1

WPMY1-ACTB-RAB5A = system: WPMY1-ACTB-RAB5A
Procedure, shortened: as §1

WPMY1-CANX-COX4 = system: WPMY1-CANX-COX4
Procedure, shortened: as §1

WPMY1-TUBA1B-RELA = system: WPMY1-TUBA1B-RELA
Procedure, shortened: as §1

SMILES | lowest phenotypically active concentration (A549-CANX-COX4) [µM] | lowest phenotypically active concentration (A549-GM130-SQSTM1) [µM] | lowest phenotypically active concentration (A549-TUBA1B-RELA) [µM] | lowest phenotypically active concentration (HepG2-ACTB-RAB5A) [µM] | lowest phenotypically active concentration (HepG2-CANX-COX4) [µM] | lowest phenotypically active concentration (HepG2-GM130-SQSTM1) [µM] | lowest phenotypically active concentration (HepG2-TUBA1B-RELA) [µM] | lowest phenotypically active concentration (WPMY1-ACTB-RAB5A) [µM] | lowest phenotypically active concentration (WPMY1-CANX-COX4) [µM] | lowest phenotypically active concentration (WPMY1-TUBA1B-RELA) [µM]
C=C1[C@@H](O)C2C=CC[C@H](C)C(=O)[C@](C)(O)C=C[C@@H](OC(C)=O)[C@]23C(=O)N[C@H](Cc2ccccc2)[C@@H]3[C@@H]1C (some centres not stated) [Cytochalasin D] | ≤ 0.3 | ≤ 0.3 | ≤ 0.3 | ≤ 0.3 | ≤ 0.3 | ≤ 0.3 | ≤ 0.3 | ≤ 0.3 | ≤ 0.3 | ≤ 0.3
C[C@@H]1O[C@@H](O[C@H]2C[C@@H](O)[C@]3(CO)[C@H]4[C@H](O)C[C@]5(C)[C@@H](C6=CC(=O)OC6)CC[C@]5(O)[C@@H]4CC[C@]3(O)C2)[C@H](O)[C@H](O)[C@H]1O [Strophantine octahydrate] | ≤ 0.3 | ≤ 0.3 | 1 | ≤ 0.3 | ≤ 0.3 | ≤ 0.3 | ≤ 0.3 | ≤ 0.3 | ≤ 0.3 | ≤ 0.3
COc1ccc(C[C@H]2NC[C@H](O)[C@H]2OC(C)=O)cc1 [Anisomycin] | ≤ 0.3 | ≤ 0.3 | ≤ 0.3 | ≤ 0.3 | ≤ 0.3 | ≤ 0.3 | ≤ 0.3 | ≤ 0.3 | ≤ 0.3 | ≤ 0.3
C=C1[C@@H](C)[C@H]2[C@H](Cc3ccccc3)NC(=O)[C@]23OC(=O)C=C[C@H](O)CCC[C@@H](C)CC=C[C@H]3[C@@H]1O [Cytochalasin B] | 1 | 1 | 1 | 1 | 1 | 1 | 3 | 1 | 1 | 3
COC1=CC(C)=C[C@@H](C)[C@@H](O)[C@@H](C)CC(C)=CC=C[C@H](OC)[C@@H]([C@@H](C)[C@@H](O)[C@H](C)[C@@]2(O)C[C@@H](O)[C@H](C)[C@@H](C(C)C)O2)OC1=O [Bafilomycin A1] | 9 | ≤ 0.3 | ≤ 0.3 | 3 | 3 | 3 | 3 | 1 | 3 | 3
COC[C@H]1OC(=O)c2coc3c2[C@@]1(C)C1=C(C3=O)[C@@H]2CCC(=O)[C@@]2(C)C[C@H]1OC(C)=O [wortmannin] | 9 | 3 | 3 |  |  |  |  |  |  | 
CC(C)[C@@]1(NC(=O)[C@@H]2C[C@@H]3c4cccc5[nH]cc(c45)C[C@H]3N(C)C2)O[C@@]2(O)[C@@H]3CCCN3C(=O)[C@H](Cc3ccccc3)N2C1=O [Dihydroergocristine mesylate] | 9 | 9 | 9 | 3 | 9 | 3 | 3 | 9 | 9 | 9
CC(C)(C)c1cc(C=C(C#N)C#N)cc(C(C)(C)C)c1O [Malonoben] | 1 | ≤ 0.3 | 1 | 1 | 1 | 1 | 1 | 1 | 1 | 1
COc1cc([C@@H]2c3cc4c(cc3[C@H](O)[C@H]3COC(=O)[C@H]23)OCO4)cc(OC)c1OC [Podophyllotoxin] | ≤ 0.3 | ≤ 0.3 | ≤ 0.3 | ≤ 0.3 | ≤ 0.3 | ≤ 0.3 | ≤ 0.3 | ≤ 0.3 | ≤ 0.3 | ≤ 0.3
C[C@@]1(CO)[C@H](O)CC[C@@]2(C)[C@H]1CC[C@H]1C[C@@H]3C[C@@]12CC[C@]3(O)CO [Aphidicolin] | ≤ 0.3 | ≤ 0.3 | ≤ 0.3 | ≤ 0.3 | ≤ 0.3 | ≤ 0.3 | ≤ 0.3 | ≤ 0.3 | ≤ 0.3 | ≤ 0.3
CC[C@@H](C(=O)[C@@H](C)[C@@H](O)[C@H](C)[C@@H]1O[C@@H]([C@@H](CC)C(=O)O)CC[C@@H]1C)[C@H]1O[C@]2(C=C[C@@H](O)[C@]3(CC[C@@](C)([C@H]4CC[C@](O)(CC)[C@H](C)O4)O3)O2)[C@H](C)C[C@@H]1C [Salinomycin Sodium] | 1 | ≤ 0.3 | ≤ 0.3 | 1 | 1 | 1 | ≤ 0.3 | ≤ 0.3 | ≤ 0.3 | ≤ 0.3
COc1ccc2c(c1)/C(=C/c1c[nH]cn1)C(=O)N2 | 1 | 1 | 1 | 1 | 1 | ≤ 0.3 | 1 | 3 | 1 | 1
N#CC(C#N)=NNc1ccc(OC(F)(F)F)cc1 | 9 | 3 | 3 | 9 | 9 | 9 | 9 | 3 | 3 | 9
CN1C[C@H](C(=O)N[C@]2(C)O[C@@]3(O)[C@@H]4CCCN4C(=O)[C@H](Cc4ccccc4)N3C2=O)C=C2c3cccc4[nH]cc(c34)C[C@H]21 [ergotamine] | 3 | 3 | 3 | 9 | 3 | 3 | 9 | 3 | 3 | 3
CC(C)(N)Cc1ccccc1 [phentermine] | 9 |  |  | 9 |  |  |  |  |  | 
O=C(Nc1ccncc1)C(=O)c1cn(Cc2ccc(Cl)cc2)c2ccccc12 [Indibulin] |  | ≤ 0.3 | ≤ 0.3 | 1 | ≤ 0.3 | ≤ 0.3 | 1 | ≤ 0.3 | 3 | ≤ 0.3
Cc1sc2c(c1C)C(c1ccc(Cl)cc1)=N[C@@H](CC(=O)OC(C)(C)C)c1nnc(C)n1-2 | ≤ 0.3 | ≤ 0.3 | ≤ 0.3 | ≤ 0.3 | ≤ 0.3 | ≤ 0.3 | ≤ 0.3 | ≤ 0.3 | ≤ 0.3 | 1
O=C1NC(=O)c2c1c1c3ccccc3n3c1c1c2c2ccccc2n1C1CCC3O1 |  | ≤ 0.3 | ≤ 0.3 |  |  |  |  | 3 | 9 | 
CC(C)(O)[C@H]1O[C@H]2CC[C@@]3(C)[C@@](O)(CC[C@H]4Cc5c([nH]c6ccccc56)[C@@]43C)C2=CC1=O [paxilline] |  |  |  | 9 |  |  |  |  |  | 
C[C@H]1O[C@@H](O[C@H]2[C@@H](O)C[C@H](O[C@H]3[C@@H](O)C[C@H](O[C@H]4CC[C@@]5(C)[C@H](CC[C@@H]6[C@@H]5CC[C@]5(C)[C@@H](C7=CC(=O)OC7)[C@@H](O)C[C@]65O)C4)O[C@@H]3C)O[C@@H]2C)C[C@H](O)[C@@H]1O [Gitoxin] | ≤ 0.3 | ≤ 0.3 | ≤ 0.3 | ≤ 0.3 | ≤ 0.3 | 1 | ≤ 0.3 | ≤ 0.3 | ≤ 0.3 | ≤ 0.3
C[C@@H]1CC[C@H]2[C@@H](C)C(=O)O[C@@H]3O[C@@]4(C)CC[C@@H]1[C@]32OO4 [Artemisinin] |  | 3 | ≤ 0.3 | 3 |  | 3 | ≤ 0.3 | ≤ 0.3 | ≤ 0.3 | ≤ 0.3
COc1cc2c(c(OC)c1OC)-c1ccc(OC)c(=O)cc1[C@@H](NC(C)=O)CC2 [colchicine] | ≤ 0.3 | ≤ 0.3 | 9 | ≤ 0.3 | ≤ 0.3 | ≤ 0.3 | ≤ 0.3 | ≤ 0.3 | ≤ 0.3 | ≤ 0.3
C[C@]12CC[C@H](O)C[C@H]1CC[C@@H]1[C@@H]2C[C@@H](O)[C@]2(C)[C@@H](C3=CC(=O)OC3)CC[C@]12O [Digoxigenin] | 1 | ≤ 0.3 | ≤ 0.3 | 1 | 3 | 3 | 1 | 1 | 1 | 1
